Screens deposited in PubChem BioAssay by National Center for Advancing Translational Sciences (NCATS).
SMN2 splice up: qHTS Assay for Enhancers of SMN2 Splice Variant Expression; HEK293 SMN2-luciferase splicing reporter, luminescence, 30-36 h; Potency, µM (highest dose often 46.1 µM), for the others: at the top dose activity change, positive = activation, actives largely listed as activators; 2.8% of 210,000 active; further: % of control where 0% means no effect; nearly all actives have a fitted effect of over 55% in size
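HEK293 cells carry an SMN2 […]–luciferase reporter in which exon 7 inclusion puts luciferase in frame. Cells were plated 10-12 h before compound addition, then incubated 30-36 h at 37C. ONE-Glo luminescence was read; sodium butyrate at 4.5 mM final served as control.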
FLuc counter: qHTS profiling assay for firefly luciferase inhibitor/activator using purifed enzyme and Km concentrations of substrates (counterscreen for miR-21 project); purified FLuc, Km substrates, luminescence inhibition; Potency, µM (titrated, usually from 57.5 µM), for inactives: at the highest dose activity change, negative = inhibition, usual class: inhibitors; AID 588342, 2011; 6.9% of 360,000 active;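 further: plate controls were vehicle for no effect and reference inhibitor for full effect; nearly all actives have a fitted effect of over 55% in size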
Target sequence (P08659 whole entry, looked up): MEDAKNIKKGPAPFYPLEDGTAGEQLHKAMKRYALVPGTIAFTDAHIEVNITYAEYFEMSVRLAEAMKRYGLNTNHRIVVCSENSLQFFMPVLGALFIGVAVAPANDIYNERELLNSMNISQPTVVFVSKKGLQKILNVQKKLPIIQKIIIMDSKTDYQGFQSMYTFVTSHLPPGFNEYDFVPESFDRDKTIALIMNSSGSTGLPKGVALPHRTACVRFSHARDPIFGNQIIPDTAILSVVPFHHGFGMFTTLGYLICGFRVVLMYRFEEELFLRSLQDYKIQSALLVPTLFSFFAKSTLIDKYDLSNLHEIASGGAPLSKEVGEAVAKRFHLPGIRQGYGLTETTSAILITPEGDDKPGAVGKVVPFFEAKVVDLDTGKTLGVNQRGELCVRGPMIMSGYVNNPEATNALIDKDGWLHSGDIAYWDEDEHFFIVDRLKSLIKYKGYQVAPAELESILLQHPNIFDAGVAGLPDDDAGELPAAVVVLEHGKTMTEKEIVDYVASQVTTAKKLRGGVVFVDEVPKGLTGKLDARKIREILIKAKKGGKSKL
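Purified P. pyralis luciferase, 10 nM final, with Km-level 10 uM D-luciferin and 10 uM ATP in 50 mM Tris acetate pH 7.5, 10 mM Mg acetate, 0.01% Tween-20, 0.05% BSA; 6-point qHTS titration about 60 µM downward; luminescence read.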
Rab9 prom act: qHTS Assay for Rab9 Promoter Activators; Huh7 Rab9 promoter-luciferase reporter, luminescence, 24 h; Potency, µM (doses to about 9.22 µM), for the others: top-dose activation, negative = inhibition, usual class: activators; 2.8% of 320,000 active; AID 485297, 2010; further: % of control where 0% means no effect; nearly all actives have a fitted effect of over 60% in size
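Steps: seed 1500 Huh7 Rab9-luc cells per well, rest 2 h at 37 °C; add compound in DMSO; incubate 24 h; add luciferase reagent, 10 min ambient; read luminescence.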
NPC1 promoter act: qHTS Assay for NPC1 Promoter Activators; Huh7 NPC1 promoter luciferase reporter, 24 h; Potency, µM (series often up to 9.22 µM), inactives show top-dose activation, hits mostly activators; 2.4% of 320,000 active; further: % of control where 0% means no effect; nearly all actives have a fitted effect of over 60% in size
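Compounds in DMSO were transferred onto Huh7 NPC1-luciferase reporter cells pre-incubated 2 h; after 24 h at 37 °C, Amplite reagent was dispensed and luminescence recorded 10 min later.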
Luc counter: Counterscreen for Luciferase (Kinase-Glo TM) Inhibition; 0.28% of 200,000 active; Kinase-Glo luciferase, ATP luminescence, 8 min; Luciferin 4-monooxygenase (Photuris pensylvanica), Q27757; Potency, µM (highest dose often 38.3 µM), for the others: at the top dose activity change, negative = inhibition, usual class: inhibitors; AID 1379, 2008; further: on the % scale 0 is the no-effect control and ±100 the full control effect; nearly all actives have a fitted effect of over 60% in size
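Luminescence was the read-out, taken after 8-minute incubation at ambient temperature. Luciferase turned over luciferin with 10 uM ATP in imidazole pH 7.2 buffer containing KCl, MgCl2, Tween 20 and BSA.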
ELG1 genotox: qHTS screen for small molecules that induce genotoxicity in human embryonic kidney (HEK293T) cells expressing luciferase-tagged ELG1. HEK293T ELG1-luciferase reporter, luminescence, 16 h. Potency, µM (titrated, usually from 46 µM), for the others: top-dose activity change, positive = activation, actives largely listed as activators. 1.3% of 330,000 active; further: % of control where 0% means no effect; nearly all actives have a fitted effect of over 60% in size
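Quantitative HTS format in 1536-well plates. HEK293T ELG1-luciferase reporter cells receive test compound and are incubated 16 hr at 37 °C, 5% CO2; ONE-Glo added, 30 min room temperature, then luminescence read.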
An asterisk follows results filed as active; ? = inconclusive; . = no result shown; [ ] = another dose, or the depositor's remark. Only some compounds are listed: those with a hit (about 7.5% of all), similar ones and a draw of the others. The call rests on the fitted dose curve; in most records, active means well fitted curve in the direction sought with a large enough effect; inconclusive means small, poorly fitted or top-dose-only effect, or another doubt; inactive means no such curve, though single readings can be large; an effect the other way counts as inactive or inconclusive. Potency means the concentration at half of the fitted maximal effect.

SMILES	SMN2 splice up	FLuc counter	Rab9 prom act	NPC1 promoter act	Luc counter	ELG1 genotox
CC1CC1C(=O)OCC(=O)NNC(=O)c1ccc([N+](=O)[O-])cc1 (stereo not given)	.	2.7%	-3.3%	1.3%	.	-0.4%
Cc1ccc2nc(-c3cc(N)cc(N)c3)oc2c1	?	0.379µM*	?	?	?	7.0%
O=C(OCC(=O)N1CCCCC1)c1cc2ccccc2cc1O	-5.5%	23.9µM*	12.5%	12.5%	-4.8%	?
COc1ccc(N2CCN(C(=O)CCS(=O)(=O)c3cc4c(cc3Cl)NC(=O)CO4)CC2)cc1	.	-6.1%	.	.	.	.
CCc1ccc(S(=O)(=O)c2nnn3c2nc(NCCc2ccccc2)c2sccc23)cc1	.	51.3%	.	.	.	.
O=C(Cc1cccs1)N/N=C/C(Br)=C/c1ccccc1	?	?	3.98µM*	3.16µM*	-1.6%	?
Cc1nc(C)c(-c2csc(NCc3ccccc3)n2)s1	-39.6%	?	9.9%	24.0%	-0.3%	8.8%
Cc1c(NS(=O)(=O)c2cccs2)cccc1-c1nc2cccnc2s1	.	19µM*	12.6%	-2.1%	.	-4.3%
Cc1cc(=O)[nH]c(SCCOc2ccc3c(c2)CCC3)n1	12.6µM*	7.57µM*	.	.	-0.7%	.
COc1cc(/C=N/N=C/c2cc(OC)c(O)c(OC)c2)cc(OC)c1O	14.0%	16.9µM*	0.2%	0.5%	-4.1%	3.1%
COc1ccc(N2CCN(C(=O)CNC(=O)c3nn(-c4ccc(OC)cc4)c(=O)c4ccccc34)CC2)cc1	.	?	7.7%	-1.1%	.	-19.1%
CCCCc1ccc(NC(=O)OC)cc1	-13.4%	16.9µM*	15.4%	13.3%	1.0%	7.7%
Cc1ccc(SCc2ccc(C(=O)N3CCCC3)cc2)cc1	?	16.9µM*	?	24.7%	-1.6%	13.4%
N#C/C(=C/c1ccc(N2CCCC2)c([N+](=O)[O-])c1)c1nc2ccccc2[nH]1	7.7%	6.01µM*	?	?	-1.7%	3.4%
COc1cc(/C=C2/SC(=S)NC2=O)ccc1OS(=O)(=O)c1ccc(C)cc1	-31.4%	-3.2%	1.1%	-3.9%	2.8%	-6.5%
C[C@@H]1CC=C[C@H]2[C@H]1C(=O)N(Cc1ccccc1)[C@H]2c1ccc(-c2cc3ccccc3s2)cc1F	.	1.69µM*	?	?	.	?
CCc1ccc(-c2csc(NC(=O)C3CCCO3)c2C(=O)OC(C)C)cc1 (stereo not given)	-29.7%	2.1%	-0.5%	-0.9%	-0.8%	-6.8%
CC(=O)c1cccc(OCc2cc(C(=O)NCc3nc(C)c(C)s3)no2)c1	.	16.9µM*	?	?	.	?
Cc1ccc(CNC(=O)c2ccc(Cl)c(S(N)(=O)=O)c2)n1C	.	0.0%	-3.8%	1.6%	.	-0.4%
CCCCc1ccc(NC(=O)Nc2cccnc2)cc1	.	6.01µM*	?	?	.	?
CCOc1cc(C(c2c(C)[nH]n(-c3ccccc3)c2=O)c2c(C)[nH]n(-c3ccccc3)c2=O)ccc1O	-10.3%	12µM*	.	.	.	.
COc1cccc(NC(=S)NC(=O)/C=C/c2ccco2)c1	.	16.9µM*	24.9%	4.6%	.	?
COc1cc(-c2nc(-c3ccc(Br)o3)no2)cc(OC)c1OC	-6.4%	2.4%	-4.0%	-1.5%	-4.2%	-2.6%
Cn1cccc1C(=O)/C(C#N)=C/c1ccc(F)cc1	.	6.75µM*	-3.7%	1.9%	.	0.7%
CCCCC(CC)CNC(=O)CC1Nc2c3ccccc3nc(=S)n2C1=O (stereo not given)	.	-12.5%	-8.6%	-10.4%	.	-0.2%
SMILES	SMN2 splice up	FLuc counter	Rab9 prom act	NPC1 promoter act	Luc counter	ELG1 genotox
CSc1ccc(/C=N/N2CCN(c3ccccc3)CC2)cc1	?	4.8%	?	?	-11.5%	6.5%
O=C(NC(=S)Nc1cc(-c2nc3ccccc3[nH]2)ccc1Cl)c1ccc2c(c1)OCO2	26.7%	6.75µM*	2.2%	-1.4%	-8.8%	2.6%
COC(=O)c1ccc(N2OC3(C)C=CC2CC3)cc1 (stereo not given)	?	21.3µM*	?	29.8%	-2.8%	?
O=C(c1cc(-c2cccc3ccccc23)nc2ccccc12)N1CCN(CCO)CC1	.	.	.	.	.	-3.7%
Cc1onc(-c2ccccc2Cl)c1C(=O)Nc1nc2c(s1)CCCC2	12.9%	13.5µM*	?	27.0%	-2.4%	4.4%
Cc1[nH]c2ccccc2c1Cc1nnc(SCCC#N)o1	-44.5%	-3.2%	-0.6%	-5.5%	3.6%	-0.6%
COc1ccc(-c2nnc(C3CCN(S(=O)(=O)c4ccccc4)CC3)o2)cc1	.	-3.2%	0.4%	1.8%	.	0.6%
O=C(COC(=O)c1ccccc1Cc1ccccc1)NC1CCS(=O)(=O)C1 (stereo not given)	.	2.9%	21.6%	1.7%	.	0.9%
Cc1ccc(Nc2nc3ccccc3o2)cc1F	?	6.01µM*	1.58µM*	?	-15.1%	5.8µM*
Cc1cccn2c(=O)c(C=O)c(N3CCSCC3)nc12	.	4.2%	-2.4%	-4.1%	.	5.2%
O=C(CCN1C(=O)c2ccccc2S1(=O)=O)Nc1ccc(Cl)cc1	.	-7.1%	6.4%	-6.2%	.	1.8%
CCn1c(-c2cccnc2Cl)nc2cc(Cl)c(Cl)cc21	-15.1%	?	9.8%	-10.0%	6.0%	-1.3%
CC1=[N+](CC(=O)c2ccccc2)CCn2cccc21	.	0.1%	3.55µM*	?	-2.0%	?
O=C(Cn1ccc([N+](=O)[O-])n1)NCc1cccnc1	4.4%	-1.6%	-3.8%	-4.0%	-1.6%	0.6%
Cc1nc2ccc(NC(=O)c3ccc(Br)o3)cc2s1	11.2µM*	15.1µM*	2.51µM*	2.82µM*	-7.5%	-3.1%
Cc1ccc2nc(C)cc(SCC(=O)N/N=C/c3ccco3)c2c1	.	3.0%	-6.3%	-8.6%	.	-6.7%
Cc1onc(-c2ccccc2Cl)c1C(=O)Nc1nnc(-c2ccc(Cl)cc2Cl)s1	0.4%	?	-1.5%	1.7%	2.5%	-18.2%
O=C(CN1C(=O)S/C(=C/c2cc(Br)cs2)C1=O)N1CCOCC1	63.1%	-1.6%	1.9%	-2.6%	0.9%	-1.3%
Brc1ccc(-c2ccc(C3Nc4cccc5cccc(c45)N3)o2)cc1	.	-4.9%	3.7%	-2.9%	.	-2.3%
O=C(NC1CCCCCC1)C1CCC(=O)N(Cc2ccccc2F)C1 (stereo not given)	.	-5.0%	18.7%	6.7%	.	0.6%
CO/N=C/c1ccc(N2CCCC2)c([N+](=O)[O-])c1	-27.5%	16.9µM*	19.5%	9.4%	-2.1%	-0.6%
CCC1=[N+](CC(=O)c2ccc(C)cc2)CCn2cccc21	?	4.5%	3.98µM*	26.9%	0.8%	?
